The target of the assay is Cell division control protein 42 homolog (Homo sapiens) (UniProt P60953). Nature of the assay: blockade of fluorescent GTP loading onto wildtype Cdc42 – biochemical, compound preincubation comparison, flow cytometry beads, Bodipy-FL-GTP, mechanism study for Ras-family GTPase inhibitor project, late-stage follow-up (AID 720712). Particulars: GST-Cdc42 beads, Bodipy-FL-GTP binding, EDTA, protocol A; series mostly up to 100 µM. (In general: In flow cytometry, cells or beads pass a laser one at a time.)
Cell division control protein 42 homolog (Homo sapiens), sequence (P60953 whole entry, looked up): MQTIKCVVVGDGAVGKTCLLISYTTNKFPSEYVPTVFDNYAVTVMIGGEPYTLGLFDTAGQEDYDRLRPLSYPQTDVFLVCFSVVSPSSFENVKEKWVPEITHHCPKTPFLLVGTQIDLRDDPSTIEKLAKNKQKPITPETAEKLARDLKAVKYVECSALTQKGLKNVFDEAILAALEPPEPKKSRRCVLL

Calls of active or inactive are those of the source.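 Rule for the calls: active = EC50 at most 10 µM with response changing by at least 30 points across doses, from an acceptable curve fit; inactive = the rest.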

As for `CC1(C)Cc2c(sc(NC(=S)NC(=O)c3ccc(N=[N+]=[N-])cc3)c2C(=O)O)CO1`, the call was inactive.

Take `CC1(C)Cc2c(sc(NC(=S)NC(=O)c3cccc(N=[N+]=[N-])c3)c2C(=O)O)CO1`: the molecule was classed as inactive.

For the origin of these results see PubChem BioAssay AID720712 (NMMLSC, 2013).
